According to PubChem BioAssay (NCI):
Several values for one entry are separate records, joined by “and”; a condition that tells them apart may be missing. Equal entries are not always repeated. The panel holds about 83,000 compounds, 20% with a hit somewhere; the sample as a whole holds those more often.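 Plates (96-well) were seeded with cells, treated with compound at one concentration, and incubated for 48 hours before percent growth was determined.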 Activity calls are given as the source filed them. The calls were made as follows: active = growth percent below 10; inactive = the rest.

Assays:
Assay in all cases: NCI-60 one-dose screen, 48 h (100 = growth as untreated, 0 = no growth, -100 = all killed)
Conditions in all cases: 10 µM unless noted
[1] = system: T-47D breast
[2] = system: BT-549 breast
[3] = system: MDA-MB-435 melanoma
[4] = system: SW-620 colon
[5] = system: MCF7 breast
[6] = system: HCT-116 colon
[7] = system: HCC-2998 colon
[8] = system: KM12 colon

SMILES | growth [1] | growth [2] | growth [3] | growth [4] | growth [5] | growth [6] | growth [7] | growth [8]
COc1cc(NC2CCCCC2O)c2nc(-c3ccc(Cl)cc3)ccc2c1 (stereo unspecified) | 78.5% (inactive) and 86.5% (inactive) | 108% (inactive) and 97.5% (inactive) | 68.4% (inactive) and 86.5% (inactive) | 78.9% (inactive) and 86.7% (inactive) | 51.8% (inactive) and 59.4% (inactive) | 69.6% (inactive) and 77.2% (inactive) | 91.8% (inactive) and 93% (inactive) | 54.9% (inactive) and 68.3% (inactive)
O=C1N=c2ccccc2=C1c1sc(=S)n(C2CC(=O)N(c3ccc(Cl)cc3)C2=O)c1O (stereo unspecified) | 97.9% (inactive) | 105% (inactive) | 102% (inactive) | 99.8% (inactive) | 91.1% (inactive) | 96.7% (inactive) | 105% (inactive) | 100% (inactive)
CCOC(=O)c1c(-c2ccc(C)cc2)c(C#N)c(=O)n(-c2cccc(C(F)(F)F)c2)c1N | 99.9% (inactive) | 113% (inactive) | 102% (inactive) | 101% (inactive) | 94% (inactive) | 103% (inactive) | 107% (inactive) | 100% (inactive)
CN1CCN(c2ccc(Nc3ncc(C(N)=O)c(NCCCNC(=O)C4CCC4)n3)cc2)CC1 | 107% (inactive) | 19.4% (inactive) | 66.9% (inactive) | 70.9% (inactive) | 48.9% (inactive) | 43.2% (inactive) | 85.6% (inactive) | 82.1% (inactive)
Cc1ccc(-c2nc3nc(-c4ccc(F)cc4)nc(N4CCCNCC4)c3o2)cc1 | -63.8% (active) | -76.9% (active) | -95.7% (active) | -84.6% (active) | -72.4% (active) | -87.2% (active) | -89.3% (active) | -86.3% (active)
C=C(C)[C@@H]1CC[C@]2(C)[C@H](CC(=O)N[C@H]3[C@@H]4C[C@](C)(C(=O)OC)CC[C@]4(C)CC[C@]32C)[C@@]1(C)CCC#N | 63.6% (inactive) | 72.1% (inactive) | 87.8% (inactive) | 93% (inactive) | 73.8% (inactive) | 72.2% (inactive) | 100% (inactive) | 79.6% (inactive)
CN1Cn2c(ccc2C(F)(F)F)C(=O)CS1(=O)=O | 115% (inactive) | 105% (inactive) | 103% (inactive) | 104% (inactive) | 98.4% (inactive) | 94.9% (inactive) | 104% (inactive) | 110% (inactive)
